These results are taken from PubChem BioAssay (NCATS).

Results filed as inconclusive are left out. Unmarked numbers belong to inactive results. Calls come from the whole dose curve; as a rule, active = well fitted inhibition curve with a large enough effect; inconclusive = small, poorly fitted or top-dose-only effect, or effect the other way; inactive = flat fitted curve, though single readings scatter.
% is set by controls: 0 for no effect and ±100 for the full control effect.

ATP-dependent 6-phosphofructokinase (Trypanosoma brucei brucei), sequence (O15648 whole entry, looked up): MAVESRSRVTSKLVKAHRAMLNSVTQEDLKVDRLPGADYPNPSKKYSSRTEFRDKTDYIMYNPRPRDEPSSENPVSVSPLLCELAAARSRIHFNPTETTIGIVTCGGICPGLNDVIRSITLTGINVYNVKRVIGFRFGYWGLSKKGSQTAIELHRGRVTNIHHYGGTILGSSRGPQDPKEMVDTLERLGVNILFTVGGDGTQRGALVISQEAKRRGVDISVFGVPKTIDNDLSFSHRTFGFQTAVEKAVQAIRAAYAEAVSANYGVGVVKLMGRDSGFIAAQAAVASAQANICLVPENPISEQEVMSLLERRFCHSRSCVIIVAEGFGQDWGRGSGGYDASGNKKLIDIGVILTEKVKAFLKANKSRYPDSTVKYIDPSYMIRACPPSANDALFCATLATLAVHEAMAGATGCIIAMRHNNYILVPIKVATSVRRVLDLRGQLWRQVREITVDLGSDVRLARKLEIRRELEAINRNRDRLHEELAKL

The target in this assay is ATP-dependent 6-phosphofructokinase (Trypanosoma brucei brucei) (UniProt O15648). Kind of assay: qHTS Assay to Find Inhibitors of T. brucei phosphofructokinase: hit validation (AID 492961).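 Note: luminescence reports ADP formed as PFK phosphorylates fructose-6-phosphate with ATP.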 The note with it: T. brucei PFK, ADP-Glo luminescence; series mostly up to 51.4 µM; activity change, negative = inhibition: at the top concentration. The gist of the method:
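Measures ADP output of PFK (1.25 nM) at 0.1 mM ATP, 0.5 mM F6P, pH 8.0 TEA buffer with 5 mM MgCl2. No-enzyme wells define full inhibition; uninhibited enzyme wells define zero.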
(In general: qHTS replaces the single test concentration by a dilution series.)
As for `O=C(O)CCCC/C=C(\c1ccccc1)c1cccnc1`, the “activity change, negative = inhibition” value is 11.3%.

For the molecule `OCCOCCOCCO`, the “activity change, negative = inhibition” value was -4.82%.

In the case of `O=C(Nc1ccc(O)cc1)c1ccccc1O`, the “activity change, negative = inhibition” value was -2%.

For `O=C1NCCN1c1ncc([N+](=O)[O-])s1`, the “activity change, negative = inhibition” value is 3.39% [at 24.3 µM].

For `CC(C)(C)CC(C)(C)c1ccc(OCCO)cc1`, the “activity change, negative = inhibition” value is 4.02%.

Consider `O=P(O)(O)O`, for which the “activity change, negative = inhibition” value is 2.68%.

As for `CC(=O)[C@H]1CC[C@H]2[C@@H]3C=CC4=CC(=O)CC[C@@]4(C)[C@H]3CC[C@]12C`, the “activity change, negative = inhibition” value was 12.5% [at 24.3 µM].

Turning to `O=P(O)(O)OC[C@H](O)CO`, the “activity change, negative = inhibition” value was 12.2%.

As to `C=CCCCCCCCCC(=O)OC`, the “activity change, negative = inhibition” value is -9.52%.

`Cc1ncc(C[n+]2csc(CCOP(=O)(O)O)c2C)c(N)n1`: the “activity change, negative = inhibition” value is 0%.

Take `Cn1c(=O)c2c(ncn2CCOC(=O)C(C)(C)Oc2ccc(Cl)cc2)n(C)c1=O`: the “activity change, negative = inhibition” value is -8.16%.

Regarding `NC(=O)[C@H]1O[C@@H](O)[C@H](O)[C@@H](O)[C@@H]1O`, the “activity change, negative = inhibition” value was -5.54%.

For the molecule `COc1ccc2nc(NC(=O)Nc3ccccc3)sc2c1`, the “activity change, negative = inhibition” value is -7.32%.

In the case of `C(=C\c1ccncc1)/c1ccccc1`, the “activity change, negative = inhibition” value is -12.5%.

With `C[Si](C)(C)O[Si](C)(C)C`, the “activity change, negative = inhibition” value was 0.801%.

With `C=CC(C)(O)CC/C=C(\C)CCC=C(C)C` (stereo not given), the “activity change, negative = inhibition” value is 3.09%.

Turning to `C#C[C@]1(O)CC[C@@H]2[C@H]3CCC4=CC(=O)CC[C@H]4[C@H]3C(=C)C[C@@]21CC`, the “activity change, negative = inhibition” value is 11.4%.

In the case of `CCC(O)c1ccccc1` (stereo not given), the “activity change, negative = inhibition” value was -0.52%.

`O=C1CCC(c2ccccc2)(C2CCN(Cc3ccccc3)CC2)C(=O)N1` (stereo not given): the “activity change, negative = inhibition” value was -4.14%.

For the molecule `CO`, the “activity change, negative = inhibition” value was -12%.

Regarding `c1ccc2c(c1)OCC(CN1CCCCC1)O2` (stereo not given), the “activity change, negative = inhibition” value is 4.8%.

With `CC(CC=O)CCCC(C)(C)O` (stereo not given), the “activity change, negative = inhibition” value was -2%.

With `CC[C@H]1OC(=O)[C@H](C)[C@@H](O[C@H]2C[C@@](C)(OC)[C@@H](O)[C@H](C)O2)[C@H](C)[C@@H](O[C@@H]2O[C@H](C)C[C@H](N(C)C)[C@H]2O)[C@](C)(O)C[C@@H](C)CN(C)[C@H](C)[C@@H](O)[C@]1(C)O`, the “activity change, negative = inhibition” value was 6.63%.

As for `CCOC(=O)c1c[nH]c2cc(OCC(C)C)c(OCC(C)C)cc2c1=O`, the “activity change, negative = inhibition” value was -0.162%.

Regarding `NCCO/C=C/[C@H](N)C(=O)O`, the “activity change, negative = inhibition” value is 0.806%.

As to `O=C(OC1C[C@@H]2CC3C[C@H](C1)N2CC3=O)c1c[nH]c2ccccc12` (stereo not given in full), the “activity change, negative = inhibition” value is 2.9%.

As to `CCCC(CCC)C(=O)OC1C[C@H]2CC[C@@H](C1)[N+]2(C)C` (stereo not given in full), the “activity change, negative = inhibition” value is -3.92%.

For `OCC(O)CO`, the “activity change, negative = inhibition” value is -3.81%.

Regarding `CC(=O)N[C@@H]1C(O[C@H]2O[C@H](C(=O)O)C(O)[C@H](O)[C@H]2O)[C@H](O)[C@@H](CO)O[C@H]1O[C@@H]1C(C(=O)O)O[C@@H](O[C@H]2[C@H](O)[C@@H](CO)OC(O)[C@@H]2NC(C)=O)[C@H](O)[C@H]1O` (stereo not given in full), the “activity change, negative = inhibition” value was 18.1%.

`CN[C@@H]1[C@H](O[C@H]2[C@H](O[C@H]3[C@H](O)[C@@H](O)[C@H](N=C(N)N)[C@@H](O)[C@@H]3N=C(N)N)O[C@@H](C)[C@]2(O)C=O)O[C@@H](CO)[C@H](O)[C@H]1O`: the “activity change, negative = inhibition” value was 3.26%.

Take `OC/C=C/c1ccccc1`: the “activity change, negative = inhibition” value is -2.16%.

For the molecule `CN(Cc1ccccc1)Cc1ccccc1`, the “activity change, negative = inhibition” value is -1.16%.

Regarding `FC(F)OC(Cl)C(F)(F)F` (stereo not given), the “activity change, negative = inhibition” value was 0%.

For the molecule `CCCOc1cc(N)ccc1C(=O)OCCN(CC)CC`, the “activity change, negative = inhibition” value is 2.39% [at 24.3 µM].

In the case of `CC(C)=CCC/C(C)=C/C=C/C(C)=C/C=C/C(C)=C/C=C/C=C(C)/C=C/C=C(C)/C=C/C=C(\C)CCC=C(C)C`, the “activity change, negative = inhibition” value was -1.38%.
